MITF inh: inhibitors of MITF, primary screen, MITF inhibitor project, cell-based, luminescence; inhibition, % (concentration not given with the values); hit rate 0.28% among 37,000; TRPM1 promoter luciferase, 24 h; in the data active = inhibition above about 85%; inconclusive = no clear call, values can overlap the other calls; inactive = below about 68%;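 note: human melanocyte line stably carrying TRPM1 promoter luciferase reporter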
Shh pathway inh: Hedgehog pathway signaling inhibitors, primary screen, luminescence, Shh-LIGHT2 cells, Gli-luciferase; Shh-LIGHT2 Gli-luciferase reporter, 30 h; inhibition, % (concentration not given with the values); hit rate 2.1% among 22,000;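 active = mean inhibition across valid replicates above about 65%, limit read from the data; inconclusive = mean under the limit, yet half or more replicates past it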;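 note: pathway switched on by Shh-conditioned medium diluted 1 in 25 in low serum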
The depositor's hits bear a star; u = inconclusive; x = no result given; ! = not active in a repeat. This excerpt belongs to a sample that is enriched for hits.

SMILES | MITF inh | Shh pathway inh
CC1Oc2ccccc2OC1(O)c1ccc(Br)cc1 (stereo not drawn) | 17 | 17
C=C1C(=O)O[C@H]2C3=C(C)CCC[C@]3(C)C(=O)C[C@@H]12 | 78 | 76*
COc1ccc2c(c1)OC/C(=C\c1ccc(OC)c(O)c1)C2=O | 2 | u
N#C/C(=C\c1cc(Cl)cc(Cl)c1)c1cccnc1 | 2 | 73*
CN(CCO)C(=O)c1ccc2c(c1)C(=O)c1ccccc1-2 | -3 | 38
N#Cc1c(N)nc(Sc2ccc(Cl)cc2)c(C#N)c1-c1ccccc1 | 10 | 52
Cc1c(NC(=O)C(C)(C)C)c(=O)n(-c2ccccc2)n1C | 2 | x
Cc1c(C)c(C)c(C(=O)c2ccccc2C(=O)NCc2cccnc2)c(C)c1C | -1 | 25
CC1(C)CC(NC(=O)N2c3ccccc3CCc3ccccc32)CC(C)(C)N1 | -4 | 8
Cc1cc(C(=O)Nc2cccc3c2O[C@H](CN(C)Cc2ccc(Oc4ccccc4)cc2)[C@@H](C)CN([C@@H](C)CO)C3=O)n(C)n1 | 45 | 77*
COc1cc2c(c(OC)c1OC)-c1ccc(OC)c(=O)cc1[C@@H](NC(C)=O)CC2 | 55 | 91*
CC(=O)Nc1nc(C23CC4CC(CC(C4)C2)C3)cs1 | -19 | x
COc1ccc(NC(=O)Nc2ccc3c(c2)C(=O)N([C@H](C)CO)C[C@H](C)[C@@H](CN(C)Cc2ccc4c(c2)OCO4)OCCCC[C@@H](C)O3)cc1 | -17 | 7
CCOC(=O)NC(=S)Nc1ccc(F)cc1 | -20 | -23
CSc1sc(C#N)c2c1C(=O)CC(c1ccccc1)C2 (stereo not drawn) | 11 | 86*
Cc1cccc(OCC(O)Cn2cnc3cc(C)c(C)cc32)c1 (stereo not drawn) | 37 | x
COc1ccc(NC(=O)Nc2cccc3c2O[C@@H](CN(C)S(=O)(=O)c2ccc(Cl)cc2)[C@@H](C)CN([C@H](C)CO)C3=O)cc1 | -13 | 92*
S=C(Nc1ccccc1)c1ccccc1 | -16 | -20
COc1ccc(C(=O)CC(C#Cc2ccccc2)CC(=O)c2ccc(OC)cc2)cc1 | 0 | -23
O=C1C=CC(=C(c2ccc(O)cc2)c2ccc(O)cc2)C=C1 | 68 | 66*
COc1ccc(CNC(=O)Nc2ncc([N+](=O)[O-])s2)cc1 | 87* | 49
CC(C)NC(=O)N(C)C[C@@H]1Oc2c(NC(=O)NC3CCCCC3)cccc2C(=O)N([C@H](C)CO)C[C@H]1C | -4 | -12
COc1ccc(NC(=O)Nc2ccc3c(c2)CC(=O)N([C@@H](C)CO)C[C@H](C)[C@@H](CN(C)S(=O)(=O)c2ccc(Cl)cc2)O3)cc1 | 9 | 74*
C[C@H]1CN([C@@H](C)CO)C(=O)c2cccc(NS(=O)(=O)c3ccc(F)cc3)c2O[C@@H]1CN(C)S(=O)(=O)c1ccc(Cl)cc1 | -12 | 31
CN(C)/C=C/C(=O)c1sc(SCc2ccc(Cl)cc2)c2c1CC(C)(C)CC2=O | -1 | 12
CN(C)CCNc1cn[nH]c(=O)c1Cl | -6 | -37
Cc1cccc(OCC(=O)Nc2cccc(C(=O)O)c2C)c1 | -46 | x
Cc1ccc(S(=O)(=O)N(C)C[C@@H]2Oc3c(NC(=O)Nc4ccc(F)cc4)cccc3C(=O)N([C@@H](C)CO)C[C@@H]2C)cc1 | 30 | 108*

High-throughput results as filed in PubChem.
